This is a sample that favours compounds with a hit; in the whole collection about 2.9% have one here.
DRD3 antagonist: D3 dopamine receptor (human) antagonism. D3R cells, DiscoveRx beta-arrestin luminescence, antagonist mode; hits give low values. P35462. max response, negative = inhibition, %. 360,000 compounds, 2.5% hits. AID 652054; in the data active = max response below about -50%; inconclusive = no clear call, values can overlap the other calls; also: % is scaled to controls: 0 for no effect and ±100 for the full control effect
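Cells plated overnight at 1500 cells/well, then exposed to library compounds with dopamine controls for 90 minutes at 37 degrees C. DiscoveRx reagent added for 30–60 minutes at room temperature; luminescence read, quantitative HTS format.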
TSHR antagonist: human thyrotropin receptor antagonism | P16473 | TSHR-expressing cells, TSH-stimulated cAMP HTRF, 2 h; hits give low values | activity change, negative = inhibition, % at 11.5 µM | 330,000 compounds, 0.2% hits | AID 504810;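 active = activity change below a set negative limit, meaning inhibition stronger than a set level, cut at about -70% in these data; inconclusive = activity change between two set negative limits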; also: % is scaled to controls: 0 for no effect and ±100 for the full control effect
Target sequence (P16473 whole entry, looked up): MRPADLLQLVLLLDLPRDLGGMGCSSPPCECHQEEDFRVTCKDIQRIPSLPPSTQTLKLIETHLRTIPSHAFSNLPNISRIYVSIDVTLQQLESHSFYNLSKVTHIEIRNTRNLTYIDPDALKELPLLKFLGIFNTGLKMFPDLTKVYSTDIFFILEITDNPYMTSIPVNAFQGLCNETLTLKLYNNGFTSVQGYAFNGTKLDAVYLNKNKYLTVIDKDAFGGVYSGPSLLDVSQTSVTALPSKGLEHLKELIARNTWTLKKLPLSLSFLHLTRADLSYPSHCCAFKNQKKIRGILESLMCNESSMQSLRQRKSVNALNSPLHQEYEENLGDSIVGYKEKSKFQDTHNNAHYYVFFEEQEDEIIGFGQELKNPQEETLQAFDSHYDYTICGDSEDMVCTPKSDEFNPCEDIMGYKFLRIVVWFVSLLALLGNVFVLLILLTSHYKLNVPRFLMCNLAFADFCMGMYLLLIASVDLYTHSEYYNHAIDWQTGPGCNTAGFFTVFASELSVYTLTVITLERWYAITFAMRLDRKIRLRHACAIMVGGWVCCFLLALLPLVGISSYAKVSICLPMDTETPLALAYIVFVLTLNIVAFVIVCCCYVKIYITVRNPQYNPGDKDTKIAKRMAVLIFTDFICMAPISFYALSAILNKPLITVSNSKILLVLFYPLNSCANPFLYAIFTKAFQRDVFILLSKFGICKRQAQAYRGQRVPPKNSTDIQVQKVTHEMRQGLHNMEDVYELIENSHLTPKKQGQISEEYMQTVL
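TSHR-expressing cells were treated with compounds, then stimulated with TSH at EC80 (4nM final) for 2 hours at 37 deg C. Cellular cAMP was measured by HTRF competition between lysate cAMP and cAMP-d2 for a cryptate-labelled anti-cAMP antibody.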
DRD3 agonist: activates the human D3 dopamine receptor; D3R DiscoveRx beta-arrestin cells, luminescence, 90 min; max activation, %; 410,000 compounds, 0.58% hits; in the data active = max activation above about 30%; also: 0% is about no effect
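Agonist mode: compounds and dopamine controls were applied to plated cells for 90 min at 37 degrees C after an overnight attachment at 1500 cells/well. Luminescent read-out followed 30 - 60 minutes at room temperature with DiscoveRx detection reagent.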
B2AR arrestin: beta2AR (human) beta-arrestin recruitment activity; Potency, µM (doses to about 46.1 µM), for inactives: top-dose activation, usual class: activators; P07550; beta-arrestin recruitment to beta2AR, cell-based reporter; 330,000 compounds, 0.02% hits; active = well fitted activation curve with a large enough effect; inconclusive = small, poorly fitted or top-dose-only effect;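 also: potency is read from the fitted curve at half-maximal effect; 0% = DMSO controls and full agonism = EC100 isoproterenol or metaproterenol; nearly all actives have a fitted effect of over 65% in size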
Numbers without * were called inactive; ? = inconclusive; nt = not tested or not shown; ! = not active in a repeat; [ ] = dose if it differs, or a comment.

SMILES	DRD3 antagonist	TSHR antagonist	DRD3 agonist	B2AR arrestin
COc1cccc(Cn2c(C)c(CNCc3cccc(C)c3)c(C(=O)O)c2C)c1	nt	nt	-8	nt
CC(=O)N(C)C1=C(N2CCOCC2)C(=O)c2ccccc2C1=O	-57*	15	-33	-1%
Cc1ccc2cc(CN(CCN3CCCC3)C(=O)Nc3ccc(F)cc3)c(=O)[nH]c2c1C	-78*	9	-24	0%
CCOC(=O)C1=C(CN2CCC(C)CC2)NC(=O)NC1c1ccc(F)cc1 (stereo not given)	nt	nt	2	nt
CC1=C(C(=O)Nc2ccccc2)C(c2ccco2)C(C#N)=C(SCc2ccccc2)N1 (stereo not given)	nt	-17	nt	0%
Cc1ccc(OCCCCNC(C)(C)C)c([N+](=O)[O-])c1	?	12	-16	0%
O=C(COc1ccccc1F)Nc1ccc2nc(SCC(=O)N3CCOCC3)sc2c1	nt	nt	5	nt
CCc1ccc(NC(=O)c2cnn(-c3c(C)cccc3C)c2C2CCN(C(=O)OC(C)(C)C)CC2)cc1	nt	nt	9	nt
O=C(O)/C=C/C(=O)c1ccc2c(c1)CCc1ccccc1-2	-139*	-29	-80	0%
O=c1c2cc([N+](=O)[O-])ccc2sn1-c1ccccc1	-94*	nt	-19	nt
CCc1c(C)sc(NC(=O)c2cc3nc(-c4ccc(OC)cc4)cc(C(F)(F)F)n3n2)c1C(=O)OC	nt	nt	-15	nt
O=C1N(CN2CCN(c3cccc(Cl)c3)CC2)c2ccccc2C12OCCCO2	-83*	-3	-30	0%
COc1cccc(OC)c1OCCCCN1CCC(Cc2ccccc2)CC1	-75*	-3	-21	0%
O=C(NCc1ccccc1)c1ccc(N2CCC3(CC2)CC(c2ccccc2)=NO3)c([N+](=O)[O-])c1	1	-3	9	0%
CCOc1ccc([C@@H]2CC=C(C(=O)O)[C@H](c3ccc(Cl)cc3)N2S(=O)(=O)c2ccc(C)cc2)cc1	-73*	-7	-30	-1%
Nc1nc(Cl)cc(N2CCC(c3cc(-c4ccc(Cl)cc4)n[nH]3)CC2)n1	34	-38	15	0%
Cn1cnc([N+](=O)[O-])c1Sc1nc2ccccc2[nH]1	-54*	-5	-20	-1%
COCC(C)NC(=O)c1ccc(CN2CCc3ccccc3C2)cc1 (stereo not given)	-68*	-11	-11	0%
CN(CC(=O)NCc1ccccc1Cl)S(=O)(=O)c1ccc2c(c1)c(=O)n(C)c(=O)n2C	nt	nt	-15	nt
CC(CCc1ccc(O)cc1)N1CCC(Oc2ccc(C(=O)N3CCCC3)cc2)CC1 (stereo not given)	5	3	73*	-1%
Cc1c(C(=O)N2CCCC(C(F)(F)F)C2)oc2ccccc12 (stereo not given)	9	-7	-12	0%
COc1cc(C2NC(=O)NC(C)=C2C(=O)OCC2CCCO2)ccc1O (stereo not given)	13	1	31*	0%
COc1cc(C(CC(=O)NCc2ccccc2Cl)N2Cc3ccccc3C2=O)cc(OC)c1OC (stereo not given)	nt	nt	6	nt
CCN(CC)S(=O)(=O)c1ccc2c(c1)N(CC(=O)Nc1ccc(Cl)cc1)C(=O)C1CCCN21 (stereo not given)	nt	nt	-3	nt
COc1cc(/C=N/NC(=O)c2cnn3c(C)cc(-c4ccccc4)nc23)ccc1O	0	-2	47*	0%
SMILES	DRD3 antagonist	TSHR antagonist	DRD3 agonist	B2AR arrestin
C(=C\c1ccccc1)/CN1CCN(C(c2nnnn2-c2ccc3c(c2)OCCO3)C2CC2)CC1 (stereo not given)	?	nt	41*	nt
Cc1ccc2c(c1)NC(=O)C(CC(=O)Nc1ccc(CN3CCC(C)CC3)cc1)O2 (stereo not given)	-61*	3	-9	0%
Cc1ccc(CN2CCN(/N=C/c3ccccc3)CC2)cc1	-16	-1	-14	-1%
Cc1ccc(NC(=O)c2c(C)cc(C)nc2SCC(=O)Nc2ccc(Br)cc2)cc1	nt	nt	-1	nt
C=CC(=O)N1C/C(=C/c2ccc(F)cc2)C(=O)/C(=C\c2ccc(F)cc2)C1	-61*	nt	-5	nt
CC(C)C[C@H]1CN([C@@H](CC(C)C)CN2CCCC2CN2C(=S)NC[C@@H]2Cc2ccccc2)C(=S)N1CC1CCCCC1 (stereo not given in full)	-112*	nt	-15	nt
Cn1c(=O)c2cc(NC(=O)Cc3cccc4ccccc34)ccc2n1-c1ccccc1	-7	nt	-12	nt
COc1ccc(C2C(=O)N(C3CCCCC3)CC(=O)N2CCc2ccc(OC)c(OC)c2)cc1 (stereo not given)	nt	nt	-24	nt
Cc1cccc(-c2nc3c(cnn3-c3ccccc3)c(=O)n2-c2cccc(Cl)c2)c1	nt	nt	-14	nt
Cc1ccccc1NC(=O)c1oc2c(c1C)-c1nn(Cc3cccc(Cl)c3)cc1CC2	nt	nt	-3	nt
Cc1ccc(CN(C(=O)COc2ccc(Br)cc2)c2ccccn2)o1	nt	nt	0	nt
Cc1ccc(OCC(=O)Nc2nonc2-c2ccc(Br)cc2)cc1C	nt	nt	-10	nt
CCOc1ccc(-c2nc(CSCC(=O)NC3CCN(Cc4ccccc4)CC3)c(C)o2)cc1	-117*	nt	-5	nt
COC(=O)c1c(SC)nc2ccccc2c1OCc1ccccc1C	nt	nt	32*	nt
Cc1nn(C)c2c1c(C(F)(F)F)cc(=O)n2CC(=O)NCc1ccccc1Cl	nt	nt	8	nt
Cc1ccccc1OCC(O)CN1CCCCC1 (stereo not given)	4	0	-8	0%
COc1ccc(C(=O)C(CCC(CNC(C)(C)C)C(=O)c2ccc(OC)cc2)CNC(C)(C)C)cc1 (stereo not given)	-55*	6	-17	-2%
Fc1ccc(-c2csc3ncnc(N4CCc5ccccc5C4)c23)cc1	43	-19	46*	-1%
CC(C)c1cc(CN2CCN(Cc3ccc(F)c(F)c3)C(CCO)C2)[nH]n1 (stereo not given)	?	3	-10	0%
COc1ccc(Br)cc1S(=O)(=O)NCCCN1CCOCC1	-90*	-24	-13	0%
CC(/C=N/NC(=O)c1cc(-c2ccc(C)s2)[nH]n1)=C\c1ccccc1	-22	-2	14	0%
O=C(Nc1ccc(Br)cc1F)c1cc(S(=O)(=O)NC2CCCC2)ccc1F	nt	nt	-8	nt
CN1CCN(C(=O)Cn2c(-c3cccs3)cc3ccccc32)CC1	nt	nt	3	nt
Clc1cccc(N2CCN(Cc3ccc(Br)o3)CC2)c1	-60*	-10	-27	-1%
CCc1ccc(N2CCN(CCNC(=O)Nc3ccc(OC)cc3)CC2)cc1	8	6	1	-1%
COC(=O)c1c(-c2ccsc2)sc2ccc(-c3cc(OC)c(OC)c(OC)c3)cc12	49	-24	53*	0%
